Measured values taken from PubChem BioAssay.
Several values for one entry are separate records, joined by “and”; a condition that tells them apart may be missing. Equal entries are not always repeated. Activity calls are given as the source filed them.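 Rule for the calls, unless noted: active = compounds whose cell count with miR-34 switched on is under 0.7 times the count with it off; inactive = the rest.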

What was measured:
[1] = sensitizers of A549 cells to miR-34 induction, primary screen, imaging, A549 dox-inducible miR-34, nuclei and caspase counts (AID 1347080); conditions: A549 miR-34 inducible, Hoechst nuclei count, 48 h; note: test concentration not given here
[2] = survival rescue of mitochondrial mutant cells in low glucose, primary screen, MELAS cybrids, Rieske KO mouse fibroblasts, CellTiter-Glo (AID 1508586;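 active = mean z-score across replicates of 1.96 or higher in either the MELAS or the Rieske mutant cell line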;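 note: test concentration not given here; z relative to plate mean and SD of compound and empty wells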)
[3] = viability rescue of complex I mutant cybrids, primary screen, cell-based, galactose medium, ATP luminescence (AID 1645843;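 active = z-score of at least 1.8 in each of two replicates, scored against plate mean and spread of sample wells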;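 note: positive z means more ATP and so rescue of galactose-driven cybrid death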); conditions: complex I mutant cybrid cells, 72 h, stronger effect = higher value
[4] = stronger effect = lower value, cell number ratio, induced over uninduced
[5] = measured here: relative caspase fold change +Dox/-Dox
[6] = measured here: total cells with miR-34 induction, stronger effect = lower value
[7] = measured here: total cells without miR-34 induction
[8] = MELAS cybrid survival, CellTiter-Glo 48 h, stronger effect = higher value
[9] = Rieske KO mouse fibroblast survival, CellTiter-Glo 72 h

SMILES | fold change [1, 4] | fold change [1, 5] | cell count [1, 6] | cell count [1, 7] | z-score [2, 8] | z-score [2, 9] | z-score [3]
CCCn1ncc(NC(=O)Cn2cc(C)c(-c3cccc(Cl)c3)n2)n1 | 0.851 (inactive) | 1.04 | 7170 | 8420 | -0.0413 (inactive) | -0.435 | 1.05 (inactive)
O=C(O)c1ccc(-c2ccccc2[N+](=O)[O-])o1 | 0.891 (inactive) | 0.452 | 8650 | 9710 | -0.508 (inactive) | -0.463 | 0.32 (inactive)
Cc1ccc(CN2CCN(c3ncnc4sccc34)CC2=O)cc1 | 0.911 (inactive) | 1.87 | 4200 | 4610 | -0.0356 (inactive) | -0.417 | 3.8 (active)
CCc1nc(NC(=O)NC(c2ccccc2)c2ccccc2)nn1C | 0.893 (inactive) | 1.04 | 6610 | 7400 | -0.352 (inactive) | -0.694 | 1.48 (inactive)
O=C(c1cccc(=O)[nH]1)N(Cc1cccnc1)Cc1ccc2c(c1)OCO2 | 0.964 (inactive) | 1.96 | 9470 | 9830 | -0.318 (inactive) | 0.234 | -0.17 (inactive)
O=C(Nc1n[nH]c(-c2ccccc2)n1)N1CCN(c2ccc(F)cc2)CC1 | 0.826 (inactive) | 1.21 | 6770 | 8190 | -0.373 | 4.03 | 0.11 (inactive)
O=C1CN(c2ncnc3sccc23)CCN1C1CCCC1 | 0.857 (inactive) | 1.28 | 8070 | 9410 | -1.24 (inactive) | -0.154 | 1.98 (inactive)
CC(C)=CCn1cnc(=N)c2[nH]cnc21 | 0.911 (inactive) | 0.79 | 8970 | 9850 | -0.546 (inactive) | -0.741 | 1.17 (inactive)
Cc1c(CNC(=O)C(=O)c2c(-c3ccccc3)cc3ccccn23)cnn1C | 0.827 (inactive) | 2.08 | 7720 | 9330 | 0.665 (inactive) | -0.13 | 0.815 (inactive)
Nc1nc(-c2ccoc2)c2[nH]cnc2n1 | 0.933 (inactive) | 1.81 | 9520 | 10200 | -0.0543 (inactive) | -0.319 | -0.485 (inactive)
O=c1ccc2ccccc2[nH]1 | 0.871 (inactive) | 0.441 | 8280 | 9510 | 1.28 (inactive) | 0.0217 | 0.98 (inactive)
CN(C)Cc1cn(CC2CCN(C(=O)c3ccc4c(c3)OCO4)CC2)nn1 | 0.896 (inactive) | 1.18 | 9300 | 10400 | -0.121 (inactive) | -0.477 | -0.48 (inactive)
CC(NC(=O)OCc1ccccc1)C(=O)O (stereo unspecified) | 0.909 (inactive) | 0.337 | 9090 | 10000 | 0.137 (inactive) | 0.148 | 0.185 (inactive)
CCc1nc(NC(=O)N(C)CC2Cc3ccccc3O2)nn1C (stereo unspecified) | 0.87 (inactive) | 1.41 | 9140 | 10500 | 0.229 (inactive) | -0.335 | -0.515 (inactive)
O=C(O)CSc1nnc(-c2ccc([N+](=O)[O-])o2)o1 | 0.911 (inactive) | 0.48 | 8530 | 9370 | -1.16 (inactive) | 0.209 | 0.17 (inactive)
COc1ccc(CSc2nnc(-c3ccc4c(c3)OCO4)o2)cc1F | 0.89 (inactive) | 0.327 | 8570 | 9630 | 0.835 (inactive) | -0.403 | 1.06 (inactive)
Cc1cc(-c2csc(Nc3ccc(C(=O)O)c(O)c3)n2)ccc1F | 0.849 (inactive) | 0.325 | 8200 | 9650 | 2.38 (active) | -0.525 | 1.02 (inactive)
Cc1nc(NC(=O)NCC2COc3ccccc3O2)nn1C(C)C (stereo unspecified) | 0.958 (inactive) | 1.49 | 8560 | 8940 | -0.362 (inactive) | 0.824 | 2.15 (active)
Cc1ccc(Cn2nccc2NC(=O)Cn2cc(-c3ccc(F)cc3)cn2)o1 | 0.895 (inactive) | 0.589 | 8330 | 9310 | -0.0022 (inactive) | -0.187 | 1.75 (inactive)
CN1CCN(Cc2cccc(-n3cccn3)c2)CC1CCO (stereo unspecified) | 0.861 (inactive) | 3.04 | 8640 | 10000 | -0.56 (inactive) | -0.308 | -0.58 (inactive)
O=C(O)c1cc(Br)ccc1NS(=O)(=O)c1ccc(Cl)cc1 | 0.854 (inactive) | 0.75 | 8540 | 10000 | -0.163 (inactive) | -0.343 | 0.495 (inactive)
CC(c1ncncc1F)[C@](O)(Cn1cncn1)c1ccc(F)cc1F (stereo partly specified) | 0.956 (inactive) and 0.928 (inactive) | 2.43 and 0.867 | 9660 and 8390 | 10100 and 9030 | -0.404 (inactive) | 0.698 | 0.71 (inactive)
Cc1cc(C)nc(-c2cnn(CC(=O)Nc3cc(C)nn3-c3ccccn3)c2)n1 | 0.882 (inactive) | 1.32 | 5870 | 6650 | -0.672 (inactive) | -0.181 | -0.415 (inactive)
